Source: article PMC7826789 (International Journal of Molecular Sciences, 2021)

Key:
YSK1 = tested on: T1, YSK1; conditions: Compound Concentration (nM):1000
T1 construct: gene STK25

YSK4 = tested on: T2, YSK4; conditions: Compound Concentration (nM):1000
T2 construct: gene MAP3K19

ZAK = conditions: Compound Concentration (nM):1000
ZAP70 = conditions: Compound Concentration (nM):1000
p38-alpha = tested on: T3, p38-alpha; conditions: Compound Concentration (nM):1000
T3 construct: gene MAPK14

p38-beta = tested on: T4, p38-beta; conditions: Compound Concentration (nM):1000
T4 construct: gene MAPK11

p38-delta = tested on: T5, p38-delta; conditions: Compound Concentration (nM):1000
T5 construct: gene MAPK13

p38-gamma = tested on: T6, p38-gamma; conditions: Compound Concentration (nM):1000
T6 construct: gene MAPK12
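For Percent Control in this document: KINOMEscan scanMAX binding as percent activity remaining versus control; lower means stronger binding.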

Structure (SMILES) | Kinases covered (ATM) | Kinases covered (ATR) | Percent Control (YSK1) [%] | Percent Control (YSK4) [%] | Percent Control (ZAK) [%] | Percent Control (ZAP70) [%] | Percent Control (p38-alpha) [%] | Percent Control (p38-beta) [%] | Percent Control (p38-delta) [%] | Percent Control (p38-gamma) [%]
CNCc1ccc(-c2cc(-c3nc(-c4ccc(S(=O)(=O)C(C)C)cc4)cnc3N)on2)cc1 [VE-822] | ATM | ATR |  |  |  |  |  |  |  | 
CCS(=O)(=O)c1ccc(OC)c(Nc2ncc(-c3cccc(F)c3)o2)c1 [GW621970X] |  |  | 79 | 90 | 82 | 86 | 100 | 100 | 100 | 100
COc1ccc(COc2ccc(Cc3cnc(N)nc3N)cc2OC)cc1 [GW632580X] |  |  | 100 | 91 | 87 | 97 | 100 | 100 | 85 | 89
CC(C)COC(=O)c1ccc2c(c1)/C(=C/Nc1ccc(S(N)(=O)=O)cc1)C(=O)N2 [GW416981X] |  |  | 65 | 11 | 100 | 100 | 100 | 100 | 100 | 100
Cl.c1ccc(Cc2nc3ccc(Nc4ncnc5ccccc45)cc3[nH]2)cc1 [GR269666A] |  |  | 87 | 100 | 100 | 90 | 100 | 100 | 100 | 100
CC1=C(C(=O)Nc2ccc3[nH]ncc3c2)C(c2ccc3ccccc3c2)CC(=O)N1 (centres unmarked) [GSK270822A] |  |  | 68 | 75 | 92 | 99 | 100 | 100 | 94 | 100
O=C1Nc2ccc(C(=O)c3ccco3)cc2C1=Cc1cc(Cl)c(O)c(Cl)c1 [GW406108X] |  |  | 85 | 20 | 100 | 100 | 93 | 100 | 100 | 44
COc1ccc2[nH]c3c4[nH]c5ccc(OC)cc5c4c4c(c3c2c1)C(=O)NC4=O [GW296115X] |  |  | 89 | 0 | 100 | 76 | 87 | 100 | 86 | 70
CCS(=O)(=O)c1ccc(OC)c(Nc2ncc(-c3cccc(OC)c3)o2)c1 [GW580509X] |  |  | 81 | 96 | 100 | 100 | 100 | 100 | 100 | 100
COc1ccc2cc(-c3c(-c4ccncc4)nc(-c4ccc(S(C)(=O)=O)cc4C)n3C)ccc2c1 [SB-633825] |  |  | 100 | 66 | 89 | 84 | 100 | 79 | 83 | 100
COc1cccc(-c2c[nH]c3c(N/N=C/c4ccncc4)ncnc23)c1 [GW814408X] |  |  | 65 | 0.7 | 17 | 89 | 100 | 100 | 100 | 100
COc1cc2ncn(-c3cc(O[C@H](C)c4ccccc4Cl)c(C(N)=O)s3)c2cc1OC [GSK237701A] |  |  | 78 | 5.6 | 100 | 93 | 100 | 100 | 100 | 100
NS(=O)(=O)c1ccc(N/N=C2\C(=O)Nc3ccc(C(=O)NCc4ccncc4)cc32)cc1 [GW300657X] |  |  | 76 | 2.4 | 100 | 85 | 100 | 100 | 100 | 42
COC(=O)Nc1nc2ccc(Oc3ccc(NC(=O)Nc4cc(C(F)(F)F)ccc4F)cc3)cc2s1.Cl [GW693917A] |  |  | 100 | 12 | 6.8 | 82 | 18 | 10 | 96 | 46
NS(=O)(=O)c1ccc(N/N=C2\C(=O)Nc3ccc(-c4cnco4)cc32)cc1 [GW276655] |  |  | 59 | 1.9 | 80 | 88 | 100 | 100 | 99 | 66
O=C(Nc1n[nH]c2nc(-c3ccc(O)cc3)c(Br)cc12)C1CC1 [SB-725317] |  |  | 79 | 4.3 | 100 | 100 | 100 | 74 | 100 | 81
